Assay outcomes as filed in PubChem.
An excerpt weighted towards active compounds, which were near 3.9% of everything screened.
ALR H2O2 inh = inhibitors of human ALR sulfhydryl oxidase, primary screen, biochemical, H2O2 detection, HRP-luminol luminescence, single point | FAD-linked sulfhydryl oxidase ALR (Homo sapiens), P55789 | inhibition, % (no concentration beside the values) | purified ALR, DTT oxidation | hit rate 3.8% among 290,000;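 active = mean replicate inhibition above about 79%, with every replicate also reaching it, limit read from the data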
Target sequence (P55789 whole entry, looked up): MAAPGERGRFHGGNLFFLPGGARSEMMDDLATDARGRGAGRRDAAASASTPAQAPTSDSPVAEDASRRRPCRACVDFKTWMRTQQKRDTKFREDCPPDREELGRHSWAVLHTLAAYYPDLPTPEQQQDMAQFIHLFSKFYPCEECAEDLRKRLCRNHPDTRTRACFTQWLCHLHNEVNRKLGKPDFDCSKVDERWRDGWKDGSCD
N-glyco inh = increase of ERlucT glycosylation luciferase signal, primary screen, N-linked glycosylation inhibitor project, D54 ERlucT cells, luminescence, set 2 | D54 ERlucT glycosylation luciferase reporter, 24 h; percent of 100 nM tunicamycin response | reporter increase, % at 12.5 µM | hit rate 0.23% among 360,000;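 active = mean luciferase reporter signal, scaled so untreated is 0 and the glycosylation-blocking control 100, at or above a set limit in every replicate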;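 also: luciferase carries N-glycosylation sites so blocking glycosylation raises the light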
Mot1-301 SUMO = yeast Mot1-301 growth rescue at high temperature, primary screen, SUMOylation pathway inhibitor project, S. cerevisiae, ATP luminescence, 38.5C; AID 2716, 2010; S. cerevisiae Mot1-301 growth rescue; percent above DMSO median, 100 means doubled; growth rescue, % at 18.8 µM; hit rate 1% among 320,000;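 active = every valid replicate shows activation above 250% relative to neutral control wells; inactive = the rest, any valid replicate at or below 250%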
CDK5 inh = inhibitors of human CDK5/p35 kinase, primary screen, biochemical, single concentration. hit rate 0.01% among 330,000. inhibition, % at 10 µM. Recombinant CDK5/p35, ADP-Glo luminescence, 60 min;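 active = highest replicate inhibition of at least 50% and at least 75% of replicates reaching 50%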
NSD2 HMT inh = NSD2 histone methyltransferase inhibitors, primary screen, biochemical, AlphaScreen, single concentration, set 2; NSD2 peptide methylation, 120 min; inhibition, % at 12.5 µM; hit rate 0.54% among 310,000; in the data active = inhibition above about 50%
Casp6 inh = human caspase-6 inhibitors, primary screen, biochemical, VEID-R110 fluorescence, single point, set 2; hit rate 0.53% among 350,000; P55212; purified caspase-6, Z-VEID-R110 cleavage fluorescence; inhibition, % at 12.5 µM;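 active = mean inhibition across replicates at least about 35%, with every replicate also reaching that limit, limit read from the data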
Target sequence (P55212 24-179 limits assumed): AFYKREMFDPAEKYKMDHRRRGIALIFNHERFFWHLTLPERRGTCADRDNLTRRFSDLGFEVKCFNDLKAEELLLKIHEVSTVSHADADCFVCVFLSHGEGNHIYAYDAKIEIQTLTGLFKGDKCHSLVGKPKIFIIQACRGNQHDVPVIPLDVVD
Target sequence (P55212 194-293 limits assumed): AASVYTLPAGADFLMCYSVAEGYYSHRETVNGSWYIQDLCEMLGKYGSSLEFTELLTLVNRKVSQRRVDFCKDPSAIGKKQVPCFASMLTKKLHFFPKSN
Of the large screens only hits and unclear results are named; the others gave an inactive call.

COc1ccccc1OCc1ccc(C(=O)Nc2cc(OC)c(OC)c(OC)c2)o1	none
CN(C)S(=O)(=O)c1ccc(N2CCCC2)c(C(=O)Nc2nc3ccc(F)cc3s2)c1	N-glyco inh 63
CCc1ccc(NC(=O)CSc2nc(O)cc(=O)n2C2CCCC2)cc1	ALR H2O2 inh 99
CCCNC(=O)N[C@@H]1CC[C@@H](CC(=O)NCCc2ccccc2)O[C@@H]1CO	none (no result: ALR H2O2 inh, N-glyco inh, Mot1-301 SUMO, CDK5 inh, NSD2 HMT inh)
Nc1nc(SCC(=O)c2cc3ccccc3o2)n[nH]1	ALR H2O2 inh 98
CO[C@H](C(=O)N(C)C[C@H]1OCc2ccccc2-c2c(n(C)c3ccccc23)C(=O)N([C@@H](C)CO)C[C@@H]1C)c1ccccc1	none (no result: ALR H2O2 inh, N-glyco inh, Mot1-301 SUMO, CDK5 inh, NSD2 HMT inh)
CCOC(=O)c1c(NC(C)=O)sc2c(OCCN(CC)CC)c(Br)ccc12	N-glyco inh 85
CNc1nc(N)c(C(=O)C23CC4CC(CC(C4)C2)C3)s1	ALR H2O2 inh 98
Cc1cc(=O)[nH]c(SCC(=O)Nc2nc3ccccc3s2)n1	ALR H2O2 inh 99
COc1ccc(C#Cc2ccc([C@@H]3[C@@H](CO)N4CCCCN(Cc5ccncc5)C[C@@H]34)cc2)cc1	none (no result: ALR H2O2 inh, N-glyco inh, Mot1-301 SUMO, CDK5 inh, NSD2 HMT inh)
CC(=O)c1cccc(NC(=O)CSc2nc(=O)n(Cc3ccccn3)c3c2CCC3)c1	ALR H2O2 inh 99
COc1ccccc1Nc1ccc2c(O)cc(S(=O)(=O)O)cc2c1	NSD2 HMT inh 110, Casp6 inh 88 (no result: ALR H2O2 inh, Mot1-301 SUMO)
S=c1nccc(-c2ccc3c(c2)CCO3)[nH]1	ALR H2O2 inh 98
COc1ccccc1CN1C(=O)CN(C2CCCCCC2)C(=O)C1c1ccc(F)cc1 (stereo unspecified)	none (no result: ALR H2O2 inh, Casp6 inh)
Cc1cc(NC(=O)CSCc2ccc([N+](=O)[O-])cc2)no1	NSD2 HMT inh 143 (no result: ALR H2O2 inh)
C/C(=N\Nc1nc(C)cc(C)n1)c1ccc(C)o1	ALR H2O2 inh 91 (no result: CDK5 inh)
COc1ccccc1C#Cc1cnc2c(c1)C(=O)N([C@@H](C)CO)C[C@@H](C)[C@@H](CN(C)C(=O)c1ccc3c(c1)OCO3)O2	none (no result: ALR H2O2 inh, N-glyco inh, Mot1-301 SUMO, CDK5 inh, NSD2 HMT inh)
COc1cc(C(=O)NCC(c2cccnc2)N2CCN(c3ccccc3)CC2)cc(OC)c1OC (stereo unspecified)	ALR H2O2 inh 99 (no result: NSD2 HMT inh)
C[C@@H]1CN([C@H](C)CO)S(=O)(=O)c2ccc(Br)cc2O[C@@H]1CN(C)Cc1ccncc1	none (no result: ALR H2O2 inh, N-glyco inh, Mot1-301 SUMO, CDK5 inh, NSD2 HMT inh)
O=C(N/N=C/c1ccoc1)c1cc(O)cc(O)c1	Casp6 inh 74
Cc1ccc2nc(SCC(=O)Nc3ccc4sc(C)nc4c3)c(C#N)cc2c1	N-glyco inh 33.3 (no result: Casp6 inh)
Cc1noc(C)c1NC(=O)Nc1ccc2c(c1)C(=O)N([C@H](C)CO)C[C@@H](C)[C@H](CN(C)Cc1ccc(C(F)(F)F)cc1)OCCCC[C@@H](C)O2	none (no result: ALR H2O2 inh, N-glyco inh, Mot1-301 SUMO, CDK5 inh, NSD2 HMT inh)
CCOC(=O)N1CCC(NC(=O)CS(=O)Cc2nc(-c3ccc(C)cc3)oc2C)CC1 (stereo unspecified)	ALR H2O2 inh 99
C[C@H]1CN([C@@H](C)CO)C(=O)c2cc(NC(=O)CCCN(C)C)ccc2O[C@H]1CN(C)Cc1ccc(-c2ccccc2)cc1	none (no result: ALR H2O2 inh, N-glyco inh, Mot1-301 SUMO, CDK5 inh, NSD2 HMT inh)
COc1cc([N+](=O)[O-])cc(/C=N/NC(=O)CSc2nnc(-c3ccccc3)n2C)c1O	none (no result: N-glyco inh, CDK5 inh, Casp6 inh)
Cc1ccc(-c2ccc3c(c2)O[C@H](CN(C)C(=O)CC2CC2)[C@H](C)CN([C@H](C)CO)S3(=O)=O)cc1	none (no result: ALR H2O2 inh, N-glyco inh, Mot1-301 SUMO, CDK5 inh, NSD2 HMT inh)
C/C(CC(=O)Nc1ccc(N(C)C)cc1)=N\NC(=O)c1cnccn1	ALR H2O2 inh 99 (no result: Casp6 inh)
CCC(C)c1ccc(O)c(NC(=O)c2cccnc2)c1 (stereo unspecified)	ALR H2O2 inh 95, Mot1-301 SUMO 390 (no result: Casp6 inh)
CN1C2=CC=CC=CC2=[N+](C)C12C([N+](=O)[O-])=CC(=[N+]([O-])[O-])C=C2[N+](=O)[O-] (stereo unspecified)	N-glyco inh 29
COC(C(=O)N/N=C(\C)CC(=O)Nc1ccc(Cl)cc1C)c1ccccc1 (stereo unspecified)	none
Cn1c(=O)n(C)c2cc(NS(=O)(=O)c3ccccc3)ccc21	N-glyco inh 34 (no result: Casp6 inh)
CCc1ccc2c(c1)[C@H]1OCC[C@H]1[C@@H](c1cccs1)N2	ALR H2O2 inh 97 (no result: Casp6 inh)
CCOC(=O)c1c(OCC)[nH]c2c1cc(O)c1ccccc12	ALR H2O2 inh 99 (no result: Casp6 inh)
CN(C)c1ccc(NC(=O)CC(NCc2ccccn2)C(=O)O)cc1 (stereo unspecified)	ALR H2O2 inh 100 (no result: Casp6 inh)
COc1ccc(/C=N/NC(=O)c2nc(-c3ccccc3)n(-c3ccccc3)n2)cc1OC	none
COc1ccc2c3c([nH]c2c1)[C@@H](CO)N(CC1CCOCC1)CC31CN(C(=O)c2ccc(F)cc2)C1	none (no result: ALR H2O2 inh, N-glyco inh, Mot1-301 SUMO, CDK5 inh, NSD2 HMT inh)
O=S(=O)(O)c1cc(O)c2ccc(Nc3ccccc3)cc2c1	NSD2 HMT inh 105, Casp6 inh 95 (no result: ALR H2O2 inh, Mot1-301 SUMO)
CCCc1cn(CC[C@@H]2CC[C@H](NC(=O)Nc3ccccc3F)[C@H](CO)O2)nn1	none (no result: ALR H2O2 inh, N-glyco inh, Mot1-301 SUMO, CDK5 inh, NSD2 HMT inh)
COc1ccc(C(=O)Nc2ccc(N3CCN(c4ccc(OC)cc4)CC3)c(C#N)c2)cc1	none (no result: Casp6 inh)
CCN(CCCNC(=O)CC(C(=O)N1CCc2ccccc21)n1ccnc1)c1cccc(C)c1 (stereo unspecified)	ALR H2O2 inh 99 (no result: Casp6 inh)
CCc1ccc(NC(=O)Cn2c(=O)n(CCC(=O)NC3CCN(Cc4ccccc4)CC3)c(=O)c3ccccc32)cc1	N-glyco inh 38 (no result: NSD2 HMT inh)
C[C@H](CO)N1C[C@H](C)[C@H](CN(C)C(=O)c2ccccc2)Oc2cc(C3=CCCCC3)ccc2S1(=O)=O	none (no result: ALR H2O2 inh, N-glyco inh, Mot1-301 SUMO, CDK5 inh, NSD2 HMT inh)
C[C@H](CO)N1C[C@H](C)[C@H](CN(C)S(=O)(=O)c2ccc(C#N)cc2)Oc2ncc(/C=C/c3ccccc3)cc2C1=O	none (no result: ALR H2O2 inh, N-glyco inh, Mot1-301 SUMO, CDK5 inh, NSD2 HMT inh)
CSc1nnc(NC(=O)c2nc(S(=O)(=O)Cc3ccccc3)ncc2Cl)s1	ALR H2O2 inh 97 (no result: Mot1-301 SUMO)
Cc1ccc(NS(=O)(=O)c2ccc3c(c2)n(C)c(=O)n3C)c(C)c1	Mot1-301 SUMO 355
CCOc1ccc(-c2nc(CSCC(=O)NC3CCCc4ccccc43)c(C)o2)cc1 (stereo unspecified)	ALR H2O2 inh 96 (no result: Casp6 inh)
COc1ccc(CN2CC3(CN(C(=O)Cc4ccncc4)C3)c3c([nH]c4cc(OC)ccc34)[C@H]2CO)cc1	none (no result: ALR H2O2 inh, N-glyco inh, Mot1-301 SUMO, CDK5 inh, NSD2 HMT inh)
COc1ccc(S(=O)(=O)O)cc1P(=O)(c1ccccc1)c1ccccc1	none
Cc1ccc(SC2=C(N(C)C)C(=O)c3ccccc3C2=O)cc1	NSD2 HMT inh 92.9 (no result: ALR H2O2 inh, Mot1-301 SUMO)
CCOC(=O)c1c(NC(C)=O)sc2c(OC)cccc12	none (no result: ALR H2O2 inh, Casp6 inh)
Cc1ccc(NC(=O)CSc2nncc3ccccc23)cc1	ALR H2O2 inh 99
Cc1ccc(CSCC(=O)NCc2ccco2)cc1	none
O=C(OC1CCOC1=O)c1ccccc1C(=O)c1ccc(Cl)c([N+](=O)[O-])c1 (stereo unspecified)	none (no result: ALR H2O2 inh, Casp6 inh)
CC(=O)N=C1C=CC(=CN(O)C(C)(C)Cc2ccccc2)C=C1	none (no result: NSD2 HMT inh)
C[C@@H]1CN([C@H](C)CO)C(=O)Cc2cc(NC(=O)C3CCCCC3)ccc2O[C@H]1CN(C)C(=O)Nc1ccc(C(F)(F)F)cc1	none (no result: ALR H2O2 inh, N-glyco inh, Mot1-301 SUMO, CDK5 inh, NSD2 HMT inh)
CCCc1sc(N)nc1-c1ccc(C)cc1	ALR H2O2 inh 77.9 (no result: Mot1-301 SUMO, NSD2 HMT inh, Casp6 inh)
CC(C)c1ccc(S(=O)(=O)N2CCN(CC(=O)c3ccc(O)c(O)c3)CC2)cc1	ALR H2O2 inh 99, NSD2 HMT inh 96, Casp6 inh 57
COc1ccc(OC)c(N(CC(N)=O)S(=O)(=O)c2ccc(OC)c(OC)c2)c1	ALR H2O2 inh 99.1 (no result: Casp6 inh)
